Hit rate of the full screen: of about 340,000 compounds, about 6,900 (2%) were called active. What follows is part of a selection rich in actives, with near analogues and random picks from the rest. A number with no mark means an inactive call. Cut-off read from the data, not from the text of the source: active = inhibition above about 30%; inactive = below that, where a call was filed.
Molecular target: D(2) dopamine receptor (Homo sapiens) (UniProt P14416)
Experiment: HTS Assay for Allosteric Antagonists of the Human D2 Dopamine Receptor: Primary Screen for Antagonists; note: 0% is about no effect
Settings: HEK293 TREx D2 cells, calcium flux, dopamine EC80; at 10 µM; hits give high values
How it was run: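 Inhibition of EC80 dopamine-driven calcium flux, recorded kinetically, defines activity here; cells are a tetracycline-induced HEK293 T-REx line expressing force-coupled D2.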

D(2) dopamine receptor (Homo sapiens), sequence (P14416 whole entry, looked up): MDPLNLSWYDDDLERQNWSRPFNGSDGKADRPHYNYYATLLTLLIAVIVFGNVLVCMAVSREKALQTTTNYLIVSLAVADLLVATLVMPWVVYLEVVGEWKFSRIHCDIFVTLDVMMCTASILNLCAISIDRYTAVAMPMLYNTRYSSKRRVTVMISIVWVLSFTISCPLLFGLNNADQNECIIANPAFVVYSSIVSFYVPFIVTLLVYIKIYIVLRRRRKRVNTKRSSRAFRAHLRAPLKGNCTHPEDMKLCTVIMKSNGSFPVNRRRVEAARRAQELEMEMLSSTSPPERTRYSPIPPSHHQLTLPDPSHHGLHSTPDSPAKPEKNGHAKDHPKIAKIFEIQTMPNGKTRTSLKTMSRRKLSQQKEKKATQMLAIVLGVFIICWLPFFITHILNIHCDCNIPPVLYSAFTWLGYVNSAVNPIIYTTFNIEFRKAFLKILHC

SMILES | inhibition
CCCc1cc(=O)[nH]c(SCC(=O)N2CCN(S(=O)(=O)c3ccc(C)cc3C)CC2)n1 | 40.9% (active)
CC(C)NC(=O)NC(=O)CSc1nnc(-c2ccccc2F)n1N | 26%
O=C(CCNC(=O)c1ccc(Br)cc1)NCCCc1ccccc1 | 34.2% (active)
COc1ccc(C(=O)OCC(=O)Nc2cccc(C(C)=O)c2)cc1OC | 113% (active)
COC(=O)[C@@H](NC(=O)Nc1cc(Cl)ccc1C)C(C)C | 18.4%
O=C(CCc1nc2sc3c(c2c(=O)[nH]1)CCCC3)NCC(=O)Nc1ccccc1Br | 11%
CC(=O)C1=C(C)NC2=C(C(=O)CC(C)(C)C2)C1C (configuration not stated) | 34% (active)
OCC[C@H]1C[C@@H](O)[C@H](O)[C@]2(OCCCc3ccccc32)O1 | 5.04%
COc1ccc(Cn2c(=S)[nH]c3cc(C(=O)NCCCN4CCOCC4)ccc3c2=O)cc1 | 35.6% (active)
CC1CCc2sc(C(=O)NCC(c3ccco3)N3CCCCC3)cc2C1 (configuration not stated) | -22%
COc1ccc(CN2CCN(Cc3cn(C)nc3-c3ccccc3)CC2CCO)c(C)c1C (configuration not stated) | 33.2% (active)
CC(CCc1ccccc1)NC(=O)c1cnc(Cl)c(Cl)c1 (configuration not stated) | 43.2% (active)
CCC1CCC2(CC1)NC(=O)N(CC(=O)Nc1ccc(OC)cc1)C2=O (configuration not stated) | 21.9%
C#CCOCCOCCOCCNc1nc(N2CCN(C(=O)CCCCCCCCCCNC(=O)[C@H](CCCCN)n3cc(C)nn3)CC2)nc(N2CCN(C(=O)CCCCCCCCCCNC(=O)[C@H](CO)n3cc(CCCSC)nn3)CC2)n1 | -18.3%
COc1ccc(CNC(=O)c2ccc(NS(=O)(=O)c3ccc4[nH]c(=O)[nH]c4c3)cc2)cc1OC | -22.9%
COC(=O)C1=CO[C@@H](O[C@@H]2O[C@H](CO)[C@@H](O)[C@H](O)[C@H]2O)C2C1C[C@H](O)[C@@H]2C (some centres not stated) | -6.47%
CC1CC(C)CN(C(=O)COC(=O)c2ccc3ncsc3c2)C1 (configuration not stated) | -13.9%
CC12CCC(=O)N1C(C(=O)NCCN1C(=O)S/C(=C\c3ccccc3F)C1=O)CS2 (configuration not stated) | -9.13%
O=C(NCCCN1CCCCCC1)C1CC(=O)N(C2CCCC2)C1 (configuration not stated) | -15.4%
O=C(Cc1ccc(S(=O)(=O)N2CCOCC2)s1)N1CCN(c2ccc(C(F)(F)F)cc2[N+](=O)[O-])CC1 | -7.45%
OCCC#Cc1ccc(CN2CCN(Cc3ccsc3)C(CCO)C2)cc1 (configuration not stated) | 6.27%

SMILES | inhibition
CNC(=O)C(NC(=O)c1ccccc1)=C(C)C | -6.51%
CC(CCc1ccccc1)NCC(O)c1cccc([N+](=O)[O-])c1 (configuration not stated) | 58.8% (active)
COc1cc(C)c(C)cc1S(=O)(=O)N1CCCc2ccccc21 | -2.59%
O=C(c1cc2ccccc2o1)N1CCN(S(=O)(=O)c2ccc(Cl)s2)CC1 | 17.4%
O=C(CCNC(=O)c1ccccc1)Nc1nc2ccccc2s1 | 9.78%
CN(CC(=O)NCCc1ccc(F)cc1)CC(=O)Nc1ccc(F)c(F)c1F | -4.31%
O=C(NCCCN1CCOCC1)c1ccc([N+](=O)[O-])cc1[N+](=O)[O-] | 48.1% (active)
CCN(CC)C(CNC(=O)CSc1nnnn1-c1cccc(F)c1)c1ccco1 (configuration not stated) | -7.6%
CCOc1ccc(NC(=O)COC(=O)C2CCC(=O)N2)c([N+](=O)[O-])c1 (configuration not stated) | -10.6%
COc1cc(C(CCN2CCN(c3ccccc3)CC2)c2c(OC)cc(OC)c3ccc(=O)oc23)cc(OC)c1OC (configuration not stated) | 23%
O=C(COC(=O)c1ccc2ncsc2c1)Nc1ccc(Cl)cc1 | 18.7%
O=C(CN1CCCSc2ccccc21)N1CCN(S(=O)(=O)c2ccccc2)CC1 | 3.3%
Cc1ccc(-c2nn(-c3ccccc3)cc2C(=O)NC2CCC(O)CC2)cc1 (configuration not stated) | 11.3%
CC(=O)c1c(C)[nH]c(C(=O)COc2ccc3c(C)cc(=O)oc3c2)c1C | 1.65%
CN(C)C(CNC(=O)c1cccc(S(=O)(=O)Nc2ccc(Br)cc2)c1)c1ccco1 (configuration not stated) | 22.1%
COc1cc(OC)cc(C(=O)NNC(=O)CCOc2ccccc2OC)c1 | 23.6%
CCOC(=O)C1=C(COC(=O)[C@H](C)NS(=O)(=O)c2ccccc2F)NC(=O)NC1C (some centres not stated) | 11%
Cc1cccc(-c2oc3ccc(-c4ccc5c(c4)OCO5)cc3c2C#Cc2cncn2C)c1 | 11.3%
CCN1CCN(C(=O)N[C@@H](C(=O)N[C@@H]2C(=O)N3C(C(=O)O)=C(CSc4nnnn4C)CS[C@H]23)c2ccc(O)cc2)C(=O)C1=O | -6.07%
COc1ccc(CCNC(=O)COc2ccc3c(c2)OCO3)cc1 | -6.03%
CC(=O)Nc1ccc(NC(=O)C(C)OC(=O)C2CC(=O)N(CCc3ccccc3)C2)cc1 (configuration not stated) | -0.386%

SMILES | inhibition
CC(=O)c1ccc(S(=O)(=O)NCCC(=O)N2CCN(c3ccccn3)CC2)cc1 | -35%
COc1ccccc1CN1CCN(Cc2cc(OC)c(OC)cc2OC)CC1 | -0.792%
OCCC1CN(Cc2ccccc2-c2ccco2)CCN1Cc1ccsc1 (configuration not stated) | -17.4%
O=C(Nc1ccc2c(c1)OCCO2)C1CCCC1 | 3.86%
CCOC(=O)C1CCN(C(=O)c2cccc(S(=O)(=O)N(CC)c3ccccc3)c2)CC1 | 14.5%
CCCCn1nc(C(=O)Nc2cccc(C(=O)NC3CC3)c2)c2ccccc2c1=O | -27.4%
CC(=O)Nc1ccc(S(=O)(=O)N2CCN(CCCOc3cc(C)ccc3C)CC2)cc1 | 3.73%
CCn1nc(C)c(CN2CCN(Cc3ccc(OC)c(C)c3C)C(CCO)C2)c1C (configuration not stated) | -7.65%
Cc1cccc(NS(=O)(=O)c2ccc(C)c(C(=O)NCC(c3ccccc3)N(C)C)c2)c1 (configuration not stated) | -4.69%
Cc1ccc(-c2cc(C(=O)NC3CCN(Cc4ccccc4)CC3)c3ccccc3n2)cc1 | -27.8%
C=CCN1C(=O)C(O)(CC(=O)c2ccccn2)c2ccccc21 (configuration not stated) | 3.67%
Cc1cc(C)cc(NC(=O)COC(=O)c2cc(C)oc2C)c1 | -1.43%
CCN(CCCCOC(=O)c1ccc(OC)c(OC)c1)C(C)Cc1ccc(OC)cc1 (configuration not stated) | 43.6% (active)
COc1ccc(C(=O)NCc2ccc(C)cc2)cc1S(=O)(=O)N1CCCC1 | -8.88%
CCn1c(=O)cc(OCC(=O)NCCCN2CCN(c3cccc(Cl)c3)CC2)c2ccccc21 | 78.9% (active)
O=C(NCC(c1cccs1)N1CCOCC1)c1cc(Cl)ccc1[N+](=O)[O-] (configuration not stated) | 11.5%
COc1ccc(Cl)cc1NC(=O)CN(C)CC(=O)Nc1ccc2c(c1)OCO2 | -18.1%
CC(CCc1ccccc1)NC(=O)c1ccc(Br)o1 (configuration not stated) | -19.1%
COC(=O)c1ccc(CN2CCC(CO)(Cc3ccc(OC)cc3)CC2)cc1 | 63.2% (active)
O=C(Nc1ccc(-n2cccn2)cc1)C1CCN(Cc2ccsc2)CC1 | 0.479%

Source: PubChem BioAssay AID485344 (National Center for Advancing Translational Sciences (NCATS), 2010)
